Several values for one entry are separate records, joined by “and”; a condition that tells them apart may be missing. Identical values can stand only once. Where a structure was tested more than once in an assay, its records may differ in their call. Activity calls are given as the source filed them. How the source made its calls: active means hit-call score of the fitted dose curve at least 0.9, where 1 is the maximum; inactive means score below 0.9.

Outcome and AC50 data for 27 compounds are collected here from PubChem BioAssay (EPA / NIEHS).

Read-out in the assay: Matrix Metallopeptidase 1 (MMP1), MMP1 (gene 4312)
Briefly: BSK_BE3C_MMP1: BioMAP Diversity Plus: BE3C Assay for Matrix Metallopeptidase 1 (MMP1) Biomarker Activity (AID 2283024). The conditions noted are these: primary human bronchial epithelial cells; actives raise or lower the signal. Here is the method:
BSK_BE3C is a cell-based, multiplexed-readout assay that uses bronchial epithelial cell, a human lung primary cell, with measurements taken at 24 hours after chemical dosing in a 96-well plate.BSK_BE3C_MMP1 is an assay component measured in the BSK_BE3C assay. It measures MMP-1 antibody related to regulation of gene expression using ELISA technology.Data from the assay component BSK_BE3C_MMP1 was analyzed into 1 assay endpoint. This assay endpoint, BSK_BE3C_MMP1, was analyzed with bidirectional fitting relative to DMSO as the negative control and baseline of activity. Using a type of binding reporter, gain or loss-of-signal activity can be used to understand changes in the signaling as they relate to the gene MMP1. Furthermore, this assay endpoint can be referred to as a primary readout, because this assay has produced multiple assay endpoints where this one serves a signaling function. To generalize the intended target to other relatable targets, this assay endpoint is annotated to the protease intended target family, where the subfamily is matrix metalloproteinase.
The levels of cell surface (or secreted, indicated by the prefix "s") biomarker endpoints were measured by ELISA. Overt cytotoxicity to cells in confluent adherent cultures (all systems other than the BT system) was assessed by measuring total protein levels using sulforhodamine B (SRB) staining in parallel cultures at the time of biomarker measurements, indicated as SRB endpoints. For proliferation assays for adherent cell types, individual cell types are cultured at sub-confluence and relative cell numbers quantified by SRB staining at time points optimized for each system (48 h: 3C and CASM3C systems; 72 h: BT and HDF3CGF systems; 96 h: SAg system). SRB was performed by staining cells with 0.1% SRB after fixation with 10% TCA and reading wells at 560 nm.Viability and proliferation of PBMC (T cells) was quantified by Alamar Blue reduction for the SAg and BT systems. For PBMC viability (referred to as PBMC Cytotoxicity within the assay endpoint names), cells were plated (75,000/well in a 96-well plate) and then chemical samples added for 1 h before addition of activators, SEB and TSST-1 (20 ng/mL final concentration each). Cells were incubated for 90 h. Then, Alamar Blue (20 uL/well) (Invitrogen, Cat DAL1100) was added for 6 h, and the plates were read with a fluorescence microplate reader at 546/580 nm (excitation/emission). For PBMC proliferation, cells were plated and activated as above but incubated for only 16 h prior to addition of Alamar Blue. Plates were read after 6 h.
`CC[N+](CC)(CC(=O)Nc1c(C)cccc1C)Cc1ccccc1` (tested in a mixture with another compound): the result was inactive.
One may read the AC50 as the midpoint of the concentration-response curve, whichever way the signal moves. As for `CCCCCCCCCCCCCCCCCC[N+](C)(C)C`, the half-maximal activity concentration (AC50) was 6.82 µM (active).
As for `CN(C)Cc1cc(C(C)(C)C)c(O)c(C(C)(C)C)c1`, the result was inactive.
For `COc1ccccc1Oc1c(NS(=O)(=O)c2ccc(C(C)(C)C)cc2)nc(-c2ncccn2)nc1OCCO`, the concentration at half-maximal activity (AC50) is 20 µM (active) and the result was inactive.
Turning to `CN(C)c1ccc(C(c2ccccc2)c2ccc(N(C)C)cc2)cc1`, the AC50 was 5.54 µM (active).
As for `CC[N+](CC)(CC(=O)Nc1c(C)cccc1C)Cc1ccccc1`, the result was inactive.
Still for that read-out and setting: under `CC(C)C1OCCN1CCOC(=O)NCCCCCCNC(=O)OCCN1CCOC1C(C)C` (stereo not drawn) stands “inactive”.
With `O=C(C(=O)c1ccccc1)c1ccccc1`, the AC50 is 0.048 µM (active).
Consider `COc1cc(CNC(=O)CCCC/C=C/C(C)C)ccc1O`, for which the half-maximal activity concentration (AC50) was 14.4 µM (active) and 14 µM (active).
Turning to `CCCCC(CC)COC(=O)C=Cc1ccc(OC)cc1` (stereo not drawn), the outcome was inactive.
Still for that read-out and setting: the same measure for `CCCCCCCCCC/C=C/C1CC(=O)OC1=O` (stereo not drawn): “inactive”; for `CCC[Si](OC(C)=O)(OC(C)=O)OC(C)=O`: “inactive”; for `CCCCCCCCCCC1CO1` (stereo not drawn): “inactive”.
The same measure, in the same setting: under `COc1ccc(C(=O)c2ccccc2O)c(O)c1` stands “inactive”.
On the same count and under the same terms, the same measure for `CCC(C)=NO`: “inactive”; for `Cc1cc(-n2nc3ccc(Cl)cc3n2)c(O)c(C(C)(C)C)c1`: “inactive”; for `Oc1cccc2ccccc12`: “inactive”.
`OC(C(F)(F)F)(C(F)(F)F)C(O)(C(F)(F)F)C(F)(F)F`: the outcome was inactive.
As to `CC(C)CC(=O)CC(C)CC(C)C` (stereo not drawn), the AC50 is 20 µM (active).
As for `CN(C)CCC(c1ccc(Cl)cc1)c1ccccn1` (stereo not drawn), the result was inactive.
Still for that read-out and setting: the same measure for `Sc1nc2ccccc2s1`: “inactive”; for `C1CN(CCOCCN2CCOCC2)CCO1`: “inactive”.
With `CCCCCCC(O)CCCCCCCCCCC(=O)OC` (stereo not drawn), the half-maximal activity concentration (AC50) was 3.22 µM (active).
With `Cc1c(C(N)=O)cc([N+](=O)[O-])cc1[N+](=O)[O-]`, the outcome was inactive.
Consider `O=[N+]([O-])c1cc(S(=O)(=O)Nc2ccccc2)ccc1Nc1ccccc1`, for which the AC50 is 5.29 µM (active) and 5.21 µM (active).
In the case of `COC(=O)/C=C\C(=O)OC`, the outcome was inactive.
Still for that read-out and setting: under `Cc1cccnc1` stands “inactive”.
